Bioassay records: PubChem BioAssay, National Center for Advancing Translational Sciences (NCATS)
ClpP mod = qHTS Assay for Activators of ClpP | ATP-dependent Clp protease proteolytic subunit (Bacillus subtilis (strain 168)), P80244 | Potency, µM (doses to about 57.5 µM), for the others: top-dose activity change, negative = active | purified B. subtilis ClpP, FRET peptide cleavage, 20 min | hit rate 1.9% among 340,000 | AID 651965, 2013; active = well fitted falling curve with a large enough effect; inconclusive = small, poorly fitted or top-dose-only effect; inactive = no such curve, though single readings can be large or run the other way; also: potency is read from the fitted curve at half-maximal effect; the source files actives as falling curves though it sought activators and does not explain the sign; nearly all actives have a fitted effect of over 65% in size
Target sequence (P80244 whole entry, looked up): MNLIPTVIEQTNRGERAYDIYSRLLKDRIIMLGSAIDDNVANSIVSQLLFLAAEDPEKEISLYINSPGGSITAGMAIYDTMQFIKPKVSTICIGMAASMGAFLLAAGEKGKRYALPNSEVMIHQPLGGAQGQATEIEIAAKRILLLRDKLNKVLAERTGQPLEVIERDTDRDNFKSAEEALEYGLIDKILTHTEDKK
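Purified B. subtilis ClpP, 10 microg/mL final in Tris/HCl pH8 with KCl, BSA, glycerol and Tween-20, cleaved an Abz/nitrotyrosine-quenched decapeptide. Fluorescence (ex 320, em 430) was read at 0 and 20 min at room temperature. Delta was normalized to 5.8 microM ADEP and DMSO/no-enzyme controls.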
DT40 TDP1 no CPT = qHTS for Inhibitors of human tyrosyl-DNA phosphodiesterase 1 (TDP1): qHTS in cells in absence of CPT; DT40 Tdp1-/- hTDP1 cells, no CPT, ATP luminescence, 48 h; Potency, µM (titrated, usually from 46.2 µM), for the others: top-dose activity change, negative = growth inhibition, most hits filed as inhibitors; hit rate 15% among 420,000; AID 686978, 2013; also: potency is read from the fitted curve at half-maximal effect; % is scaled to controls: 0 for no effect and ±100 for the full control effect; nearly all actives have a fitted effect of over 55% in size
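DT40 Tdp1-/-;hTDP1 cells, no CPT (DMSO vehicle only), 400 cells/well; compounds pin-transferred; ≥48 hr, 37 °C; CellTiter-Glo 30 min RT dark, luminescence read.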
IL1B secr inh = qHTS for Inhibitors of Inflammasome Signaling: IL-1-beta AlphaLISA Primary Screen; THP-1 LPS/ATP IL-1B secretion, AlphaLISA, 16 h; stronger effect = lower value; activity change, % at 57.5 µM; hit rate 4.7% among 360,000; in the data active = activity change below about -50%; inconclusive = mostly about -30% to -49%; also: % is scaled to controls: 0 for no effect and ±100 for the full control effect
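THP-1 cells pretreated 1 hr with compounds (up to 57.5 uM final), then stimulated with LPS (250 ng/mL final) plus ATP (1.25 mM final); secreted IL-1B measured by AlphaLISA after 16 hr, decreased signal indicating inhibition.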
DT40 TDP1 CPT = qHTS for Inhibitors of human tyrosyl-DNA phosphodiesterase 1 (TDP1): qHTS in cells in presence of CPT; chicken DT40 Tdp1-/-;hTDP1 cells + 20 nM CPT, ATP luminescence, 48 h; AID 686979, 2013; Potency, µM (titrated, usually from 46.2 µM), inactives show top-dose activity change, negative = growth inhibition, hits mostly inhibitors; hit rate 12% among 420,000; also: potency is read from the fitted curve at half-maximal effect; % is scaled to controls: 0 for no effect and ±100 for the full control effect; nearly all actives have a fitted effect of over 55% in size
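Chicken DT40 Tdp1-/- cells complemented with human TDP1, 400 cells/well, exposed to compounds plus 20 nM camptothecin for at least 48 h at 37 C; viability read as ATP content by CellTiter-Glo luminescence.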
DRD3 agonist = qHTS of D3 Dopamine Receptor Agonist: qHTS; hit rate 0.58% among 410,000; D(3) dopamine receptor (Homo sapiens), P35462; AID 652048, 2013; D3R DiscoveRx beta-arrestin cells, luminescence, 90 min; max activation, %; in the data active = max activation above about 30%; also: 0% is about no effect
Target sequence (P35462 whole entry, looked up): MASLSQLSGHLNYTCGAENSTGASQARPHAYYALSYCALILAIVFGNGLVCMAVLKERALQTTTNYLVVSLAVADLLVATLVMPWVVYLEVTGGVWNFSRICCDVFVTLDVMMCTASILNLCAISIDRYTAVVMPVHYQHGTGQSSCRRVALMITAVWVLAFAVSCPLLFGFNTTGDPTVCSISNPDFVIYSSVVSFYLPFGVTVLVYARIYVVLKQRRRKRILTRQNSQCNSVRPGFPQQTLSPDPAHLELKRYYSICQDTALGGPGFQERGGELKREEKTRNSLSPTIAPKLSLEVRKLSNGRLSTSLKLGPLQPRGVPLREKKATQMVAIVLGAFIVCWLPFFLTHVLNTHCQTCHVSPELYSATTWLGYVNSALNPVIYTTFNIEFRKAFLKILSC
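Agonist mode: compounds and dopamine controls were applied to plated cells for 90 min at 37 degrees C after an overnight attachment at 1500 cells/well. Luminescent read-out followed 30 - 60 minutes at room temperature with DiscoveRx detection reagent.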
D3 antag = qHTS of D3 Dopamine Receptor Antagonist: qHTS; D(3) dopamine receptor (Homo sapiens), P35462; max response, negative = inhibition, %; hit rate 2.5% among 360,000; AID 652054, 2013; D3R cells, DiscoveRx beta-arrestin luminescence, antagonist mode; stronger effect = lower value; in the data active = max response below about -50%; inconclusive = no clear call, values can overlap the other calls; also: % is scaled to controls: 0 for no effect and ±100 for the full control effect
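Cells plated overnight at 1500 cells/well, then exposed to library compounds with dopamine controls for 90 minutes at 37 degrees C. DiscoveRx reagent added for 30–60 minutes at room temperature; luminescence read, quantitative HTS format.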
Numbers without * were called inactive; u = inconclusive; x = no result shown; [ ] = dose if it differs, or a comment. Hits are enriched below; roughly 21% of the tested compounds scored in any of these assays. Unless noted, calls follow the shape of the dose curve; as a rule, active = well fitted inhibition curve with a large enough effect; inconclusive = small, poorly fitted or top-dose-only effect; inactive = flat fitted curve, though single readings scatter.

SMILES	ClpP mod	DT40 TDP1 no CPT	IL1B secr inh	DT40 TDP1 CPT	DRD3 agonist	D3 antag
CCN(CC)C(=O)CN(c1cc2c(cc1OC)oc1ccccc12)S(=O)(=O)c1ccccc1	-11%	u	-12	18µM*	-15	0
O[C@@H]1C[C@H](c2ccccc2)N(CC2CCCCC2)C[C@H]1n1cc(C2CC2)nn1	-1%	u	5	-4%	-2	9
COc1ccc(C(=O)CC(=O)c2ccc(C(C)(C)C)cc2)cc1	-20%	u	8	u	-38	5
CN(C)C(=O)COC(=O)c1ccccc1Nc1ccc(SC(F)F)cc1	-4%	u	-19	u	0	-7
CCN(CC)CCC(=O)Nc1cccc2c1C(=O)c1ccccc1C2=O	x	10µM*	x	12µM*	-2	-1
C[C@@H](N)C(=O)N[C@H]1CCC2C3CC=C4C[C@@H](O)CC[C@]4(C)C3CC[C@@]21C (some centres undefined)	x	u	107	-24%	-1	3
Cc1ccc(NC(=O)CN2C(=O)COc3ccc(S(=O)(=O)N4CCOCC4)cc32)cc1N(C)C	2%	-10%	6	-24%	-19	-13
CCN(CC)c1ccc2cc(-c3nnc(-c4ccncc4)o3)c(=O)oc2c1	u	21µM*	9	12µM*	9	36
COc1cccc(-c2sc3ccccc3c2-c2ccc(OCCN(C)C)cc2)c1	u	18µM*	u	u	-32	-10
CCOC(=O)c1c(C)n(C)c2ccc(OCCN(C)C)cc12	-3%	8%	u	-5%	7	8
CC(=O)Nc1cccc(OCC(=O)NS(=O)(=O)c2ccc(C)cc2)c1	1%	-11%	9	-5%	-28	19
COc1ccc([C@H]2C[C@H](O)[C@@H](n3cc(C4CC4)nn3)CN2Cc2cccs2)cc1	-10%	12µM*	15	u	1	5
CC1(NC(=O)c2cc(Cl)nc3ccccc23)CCS(=O)(=O)C1 (centres undefined)	-14%	11%	13	2%	8	-4
C=CC[C@H]1C(C(=O)OCC)=CC[C@@H](c2ccccc2)N1S(=O)(=O)c1ccc(C)cc1	0%	u	40	u	4	3
CCN(CC(=O)Nc1c(F)cccc1F)C(=O)c1n[nH]c2ccccc12	-3%	12%	25	19%	3	3
CCOc1cc(C(=O)NCc2ccc3c(c2)OCO3)cc(OCC)c1OCC	x	-16%	-19	4%	-17	u
O=C(N/N=C/C(Cl)=C/c1ccccc1)c1ccc2c(c1)OCO2	145%	21µM*	-16	u	-3	0
COc1ccc(/C=N/NC(=O)c2ccncc2)cc1COc1ccc(NC(C)=O)cc1	-1%	8.2µM*	-9	5.8µM*	-14	-16
CCOc1ccc(C(=O)Nc2cc(C)ccn2)cc1	x	23µM*	-9	7.3µM*	4	0
Clc1cccc(CSc2ncnc3c2ncn3C2CCCCO2)c1 (centres undefined)	x	16µM*	-24	u	15	6
COC(=O)C1CN(C(=O)COc2ccc(Cl)cc2C)c2ccccc2O1 (centres undefined)	-1%	16%	-3	2%	1	-19
CC(=O)OCCCN(C)CC/C=C1/c2ccccc2CSc2ccccc21	0%	u	-70*	u	-31	u
CC(NCC(=O)Nc1ccccc1C(=O)NC1CC1)c1cccc(C(F)(F)F)c1 (centres undefined)	1%	u	-12	u	6	-2
Cc1cc(OC(=O)c2ccccc2Cl)cc(=O)n1C	4%	9%	34	2%	35*	86
Cn1c(C=O)c(-c2ccc3c(c2)OCCO3)c2ccccc21	-24%	18µM*	-8	u	16	7
SMILES	ClpP mod	DT40 TDP1 no CPT	IL1B secr inh	DT40 TDP1 CPT	DRD3 agonist	D3 antag
NC(=S)NN=C1Cc2cccc3cccc1c23	-1%	-19%	-9	-2%	-1	u
COCCNC(=O)CCCN1C(=O)CCn2nc(-c3cccn3C)cc21	-1%	9%	x	-13%	1	x
O=C(N/N=C/c1cc([N+](=O)[O-])ccc1O)c1cccc(N2CCCC2=O)c1	2%	10µM*	162	15µM*	-11	-28
Cc1ccc(C)c(-c2nn(-c3cc(N4CCN(CCO)CC4)ccc3[N+](=O)[O-])c(=O)c3ccccc23)c1	-4%	26µM*	u	u	-3	9
Cc1ccccc1C(=O)NCC(=O)NC1CC1	0%	-11%	-1	-22%	-10	2
C=CCNC(=S)NNC(=O)c1cccn(Cc2ccc(Cl)cc2)c1=O	214%	-8%	0	-1%	-4	-67*
Cc1nn2c(C)c(C(=O)NCc3cccc(Br)c3)cnc2c1-c1ccccc1	-4%	-20%	x	u	7	x
C=C(C)COc1ccc(-c2ncncc2-c2ccc(Br)cc2)c(O)c1	-4%	-29%	-8	-1%	8	5
CC1=N/C(=C\c2ccc([N+](=O)[O-])cc2)C(=O)N1c1cc(Cl)ccc1C	0%	9.2µM*	-18	10µM*	-6	13
O=c1c(S(=O)(=O)c2ccccc2)cn(Cc2ccc(F)cc2)c2cc(N3CCOCC3)c(F)cc12	u	15µM*	x	21µM*	2	x
COc1ccccc1P(=O)(Cc1ccccc1[N+](=O)[O-])c1ccccc1 (centres undefined)	x	15µM*	-10	u	5	-11
Cc1cc(N2CCOCC2)nc2ccc(NC(=O)CCC(=O)N3CCCC(C)C3)cc12 (centres undefined)	u	-28%	-1	-4%	-1	-12
CCC(c1nc2ccccc2[nH]1)n1c(-c2cnccn2)nc2ccccc21 (centres undefined)	0%	-13%	u	13%	2	12
C=C(Cl)COc1ccc2c(CC)cc(=O)oc2c1	25µM*	-19%	-1	-28%	-3	3
